Data from PubChem BioAssay (EPA / NIEHS).
Results filed as inconclusive are left out. Activity calls are given as the source filed them. How the source made its calls: active means hit-call score of the fitted dose curve at least 0.9, where 1 is the maximum; inconclusive means response in the unintended direction; inactive means score below 0.9.

Experiment: Tanguay_ZF_120hpf_PE_legacy: (Legacy) Oregon State University Tanguay Lab 120 Hour Post-fertilization zebrafish Assay for Pericardial Edema (AID 2283640);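 on AC50: potency for increased incidence of pericardial edema versus DMSO baseline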
Procedure: Tanguay_ZF_120hpf_legacy is a whole embryo, multiplexed endpoint assay using zebrafish larvae exposed for 120 hours post fertilization on a 96-well plate.Tanguay_ZF_120hpf_PE_legacy is one of one assay component(s) measured or calculated from the Tanguay_ZF_120hpf_legacy assay. It is designed to make measurements of zebrafish development as detected with brightfield microscopy of developing zebrafish embryos.Data from the assay component Tanguay_ZF_120hpf_PE_legacy was analyzed into 1 assay endpoints. This assay endpoint, Tanguay_ZF_120hpf_PE_legacy, was analyzed in the positive analysis fitting direction relative to DMSO as the negative control and baseline of activity. Using a type of morphology reporter, gain-of-signal activity can be used to understand changes in developmentals as they relate to the whole embryo. To generalize the intended target to other relatable targets, this assay endpoint is annotated to the zebrafish development intended target family, where the subfamily is embryonic morphogenesis.
Zebrafish husbandry: Tropical 5D wild-type adult zebrafish were housed in at an approximate density of 1000 per 100 gallon tank at the Sinnhuber Aquatic Research Laboratory, Oregon State University, Corvallis, OR. Each tank was kept at standard laboratory conditions of 28C on a 14-h light/10-h dark photoperiod in fish water consisting of reverse osmosis water supplemented with a commercially available salt (Instant Ocean). Spawning funnels were placed into the tanks the night prior, and embryos were collected and staged. […] Ten microliters of each row of dilution plate 2 was added to 2 exposure plates. The final DMSO concentration used was 0.64% (vol/vol). Thirty-two embryos were also exposed to 5uM trimethyltin chloride (positive control). Plates were sealed to prevent evaporation and foil covered to reduce light exposure and kept in a 28C incubator. Embryos were statically exposed until 120 hpf. At 24 hpf, embryos were assessed for photomotor response using a custom photomotor response analysis tool (PRAT) and for developmental toxicity endpoints (MO24: mortality at 24 hpf, DP: developmental progression, SM: spontaneous movement, and NC: notochord distortion). At 120 hpf, locomotor activity was measured using Viewpoint Zebralab and assessed for 18 endpoints. Zebrafish acquisition and analysis program (ZAAP), a custom program designed to inventory, acquire, and manage zebrafish data, was used to collect developmental endpoints as either present or absent (i.e., binary responses were recorded). If mortality occurred for an embryo (at either 24 or 120 hpf), the non-mortality endpoints were not measured.

Structure (SMILES) | outcome | AC50
N=C(N)c1ccc(OCCCCCOc2ccc(C(=N)N)cc2)cc1 | inactive | –
CCCCCCCCCCCCCCC | inactive | –
CN(C)CCOC(c1ccccc1)c1ccccc1 | – | 26.7 µM (active)
Cc1[nH]nc2c1N=C(c1ccccc1Cl)c1cc([N+](=O)[O-])ccc1N2 | inactive | –
CCCCc1oc2ccccc2c1C(=O)c1cc(I)c(OCCN(CC)CC)c(I)c1 | inactive | –
CC(=O)Nc1ccc(O)cc1 | inactive | –
O=C(CCCN1CCC(O)(c2ccc(Cl)cc2)CC1)c1ccc(F)cc1 | – | 3.98 µM (active)
OCC(CO)(CBr)CBr | inactive | –
O=C(c1ccccc1)c1ccccc1 | inactive | –
CCCCC(CC)C(=O)O (stereo unspecified) | inactive | –
CCCCCCCCCCCCOS(=O)(=O)O | inactive | –
CCC(C)c1ccccc1O (stereo unspecified) | inactive | –
CCCCC=O | – | 42.9 µM (active)
CS(=O)(=O)c1ccc([C@@H](CC2CCCC2)C(=O)Nc2cnccn2)cc1Cl | inactive | –
O=C1NS(=O)(=O)c2ccccc21 | inactive | –
CN(Cc1cnc2nc(N)nc(N)c2n1)c1ccc(C(=O)N[C@@H](CCC(=O)O)C(=O)O)cc1 | inactive | –
